The results in this text go back to PubChem BioAssay (Tox21).

Inconclusive results are not listed. Unmarked numbers belong to inactive results. The source made the active and inactive calls. Calls follow the shape of the full dose curve.
% is scaled to controls: 0 for no effect and ±100 for the full control effect.

A short description of this test: qHTS assay to identify small molecule agonists of H2AX - cell viability counter screen (AID 1224847). Also: top concentration of the series differs between compounds; nearly all actives have a fitted effect of over 30% in size. The note with it: CHO-K1 viability, CellTiter-Glo luminescence, 3 h; series mostly up to 70.9 µM; activity change, negative = cytotoxicity: at the top concentration. An excerpt: National Center for Advancing Translational Sciences [NCATS]
NIH Chemical Genomics Center [NCGC]
U.S. Environmental Protection Agency [EPA]
National Institutes of Environmental Health Sciences [NIEHS]
National Toxicology Program [NTP]
U.S. Food and Drug Administration [FDA]
HTRF phospho-H2AX (Ser139) assay (Cisbio Bioassays, US) enables the quantitative detection of the histone variant H2AX when phosphorylated on serine 139. When double-stranded DNA breaks, either by ionizing radiation or endogenous physiological processes, H2AX becomes phosphorylated at Ser139. This phospho-Ser139 serves as a sensitive biomarker for the detection of such breaks, localizing the site of DNA repair. So, HTRF phospho-H2AX Ser139 is a pertinent assay to study genome stability, the cell cycle, DNA repair, and it serves as a biomarker for cancer, and to understand aging. Wild type CHO-K1 cells were used to identify the inducers of Phospho-H2AX Ser 139 from the Tox21 compound collections. Also cytotoxicity of the Tox21 10K compound library against the CHO-K1 cell line was tested by measuring the cell viability using CellTiter-Glo assay (Promega, Madison, WI).
Tox21 Assay Protocol Summary:
The CHO-K1 cells suspended in culture medium containing 10% FBS were dispensed at 1000 cells/ 3 ul/well in 1536-well white wall/solid bottom plates (Greiner Bio-One North America, NC) using a Multidrop Combi (Thermo Fisher Scientific Inc., Waltham, MA). After the assay plates were incubated at 37C overnight, 23 nl of compounds at 15 concentrations (from 5-48 columns) or positive control (from 1 to 4 columns) were transferred to the assay plates using a Pintool station (Wako, San Diego, CA) into each well resulting in a final DMSO concentration of 0.76%. After 3hr incubation at 37C, 3 uL/well CellTiter-Glo luminescent cell viability reagent (Promega Corporation, Madison, WI) was added using a Flying Reagent Dispenser (FRD) (Aurora Discovery, CA). After incubation at room temperature for 30 min, the luminescence intensity was read using a ViewLux plate reader (PerkinElmer, Waltham, MA).
On the technique in general: qHTS replaces the single test concentration by a dilution series.
For the compound `O=c1n(CCO)c(=O)n(CCO)c(=O)n1CCO`, the Potency entry is “inactive”.

With `C=COCC1CCC(CO)CC1` (stereo not given), the “activity change, negative = cytotoxicity” value is -4.84% [at 154 µM].

As to `O=C(O)CCCc1ccccc1`, the “activity change, negative = cytotoxicity” value is -1.77%.

With `COC(=O)c1cc(C(=O)OC)cc(S(=O)(=O)O)c1`, the “activity change, negative = cytotoxicity” value was 5.91% [at 154 µM].

Turning to `COc1ccc2c(c1)CCCC2=O`, the “activity change, negative = cytotoxicity” value is 1.6%.

Turning to `CCCCNC(=O)NCCCC`, the “activity change, negative = cytotoxicity” value was -4.9% [at 154 µM].

For `CCCCCOC(=O)CCCCC`, the “activity change, negative = cytotoxicity” value is -1.99% [at 154 µM].

In the case of `CC(=O)OCC(CCn1cnc2cnc(N)nc21)COC(C)=O`, the “activity change, negative = cytotoxicity” value is 1.27%.

Consider `COc1cc(C(=O)N2CCCCCCC2)cc(OC)c1OC`, for which the “activity change, negative = cytotoxicity” value was 4.51%.

Turning to `FC1(F)C(F)(F)C(F)(F)C2(F)C(F)(F)C(F)(F)C(F)(F)C(F)(F)C2(F)C1(F)F` (stereo not given), the “activity change, negative = cytotoxicity” value is 3%.

Turning to `C=CCOCC(CC)(CO)COCC=C`, the “activity change, negative = cytotoxicity” value is 0.184% [at 154 µM].

`c1ccc([C@H]2CN3CCSC3=N2)cc1`: the “activity change, negative = cytotoxicity” value is -0.862%.

`c1cnc(N2CCN(Cc3ccc4c(c3)OCO4)CC2)nc1`: the “activity change, negative = cytotoxicity” value is 0.485%.

For the compound `Nc1ccc(S(=O)(=O)Nc2ccnn2-c2ccccc2)cc1`, the “activity change, negative = cytotoxicity” value was 0.817% [at 31.6 µM].

Regarding `CCOC(=O)c1c(C)n(C)c2ccc(O)cc12`, the “activity change, negative = cytotoxicity” value was -0.0536%.

As to `Cc1cc2c(cc1S(N)(=O)=O)S(=O)(=O)CCC2`, the “activity change, negative = cytotoxicity” value is -1.67%.

On to `Cc1c(O)cccc1O`, for which the “activity change, negative = cytotoxicity” value is 2.48% [at 154 µM].

`CN1CCN(c2cc3c(cc2F)c(=O)c(C(=O)O)cn3-c2ccc(F)cc2)CC1`: the “activity change, negative = cytotoxicity” value was 5.06%.

As to `CC(C)c1cc2c(cc1S(=O)(=O)O)[C@@]1(C)CCC[C@@](C)(C(=O)O)[C@@H]1CC2`, the “activity change, negative = cytotoxicity” value was 6.34%.

`CC(C)(C)NCCNC(C)(C)C`: the “activity change, negative = cytotoxicity” value was -3.93% [at 154 µM].

As to `CN1CC(=O)NC1=N`, the “activity change, negative = cytotoxicity” value is 1.72%.

Turning to `CCOC(=O)CC(C)=O`, the “activity change, negative = cytotoxicity” value was 2.72% [at 154 µM].

Consider `COC(=O)c1ccc(C)cc1C1=NC(C)(C(C)C)C(=O)N1` (stereo not given), for which the “activity change, negative = cytotoxicity” value is -0.677% [at 154 µM].

For the compound `O=C(c1ccccc1)C1CCCCC1`, the “activity change, negative = cytotoxicity” value was -10.6% [at 154 µM].

Take `CCO[Si](CCC1CCC2OC2C1)(OCC)OCC` (stereo not given): the “activity change, negative = cytotoxicity” value is 0.149% [at 154 µM].

Turning to `C[N+](C)(C)CCCCCC[N+](C)(C)C`, the Potency result is “inactive”.

Consider `CCCCCCCCCCCC`, for which the “activity change, negative = cytotoxicity” value was 4.29% [at 154 µM].

On to `CC(C)(C)c1nnc(NS(=O)(=O)c2ccccc2)s1`, for which the “activity change, negative = cytotoxicity” value was 1.88%.

As to `CC[N+](C)(C)c1cccc(O)c1`, the “activity change, negative = cytotoxicity” value was -0.63%.

As for `CCCCCCCCCCCCN(CCCCCCCCCCCC)CCCCCCCCCCCC`, the “activity change, negative = cytotoxicity” value was 2.53% [at 154 µM].

For `C[C@H]1C[C@@H](O)CC(C)(C)C1`, the “activity change, negative = cytotoxicity” value is 0.0615% [at 154 µM].

With `O=c1[nH]c(=O)n([C@H]2C[C@H](O)[C@@H](CO)O2)cc1I`, the “activity change, negative = cytotoxicity” value was -1.48%.

On to `CN(C(=O)c1c(O)c2ccccc2n(C)c1=O)c1ccccc1`, for which the “activity change, negative = cytotoxicity” value is 3.15%.

For `Cn1cc(S(C)=O)c(=O)c2ccc(F)cc21` (stereo not given), the “activity change, negative = cytotoxicity” value was -2.71%.

For `CC(C)(O)C(=O)c1ccccc1`, the “activity change, negative = cytotoxicity” value was 11.2% [at 154 µM].

For the compound `COC(=O)C1=C(C)NC(C)=C(C(=O)OC)C1c1ccccc1[N+](=O)[O-]`, the Potency result is “inactive”.

As for `Cc1ccc(Cl)cc1Cl`, the “activity change, negative = cytotoxicity” value is 5.58% [at 154 µM].

Take `O=C1CCCCCCCCCCCN1`: the Potency entry is “inactive”.

For `CC(=O)Nc1c(I)cc(I)c(C(=O)O)c1I`, the “activity change, negative = cytotoxicity” value was 3.68%.

For `CCCCC/C=C\CCC=O`, the “activity change, negative = cytotoxicity” value was 0.312% [at 154 µM].
